Assay results taken from ChEMBL document CHEMBL3988442, “University of Dundee, Small-Polar-MMV Screening Library” (2021).
Screen size: about 69,000 compounds; about 420 (0.61%) showed an effect of 50% or more. The sample holds strong results, similar compounds and a random draw of the others, so the mix is not that of the screen.

molecular target: T1, Histidine--tRNA ligase (Leishmania infantum) (UniProt A4I591); experiment: Leishmania infantum Histidine tRNA synthetase (LdHisRS); type: functional; parameters: scale not given: in the data most compounds retested in dose-response had high values; details: 30 µM
T1 sequence (whole entry): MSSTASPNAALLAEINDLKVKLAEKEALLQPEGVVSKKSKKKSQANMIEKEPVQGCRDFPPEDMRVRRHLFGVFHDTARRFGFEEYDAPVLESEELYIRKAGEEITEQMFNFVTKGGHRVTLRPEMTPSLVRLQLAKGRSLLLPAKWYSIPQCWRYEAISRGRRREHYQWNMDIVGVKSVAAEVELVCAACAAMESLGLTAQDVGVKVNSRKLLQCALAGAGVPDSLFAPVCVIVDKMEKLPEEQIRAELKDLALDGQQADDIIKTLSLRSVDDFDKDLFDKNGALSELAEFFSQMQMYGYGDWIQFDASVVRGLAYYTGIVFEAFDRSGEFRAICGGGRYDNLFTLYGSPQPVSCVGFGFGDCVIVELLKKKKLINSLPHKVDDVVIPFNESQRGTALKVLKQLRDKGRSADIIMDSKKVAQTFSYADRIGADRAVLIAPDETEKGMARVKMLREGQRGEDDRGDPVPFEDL

Structure (SMILES)	Percent Effect [%]
NC(=O)NC(=O)CN1CCN(CC2CC2)c2ccccc21	31.2
Cc1cnc(N2C[C@H]3C[C@H](C(=O)N4CCN(C)CC4)N(C)[C@H]3C2)nc1	5.05
O=c1[nH]nc(CNc2cncc(Br)c2)[nH]1	11.1
CCn1ncc(-c2cc(C(F)(F)F)nc(N3CCC(N)CC3)n2)c1C	15.1
COc1ccc(C)cc1CN1CCC(c2cc3ncccc3cn2)CC1	60.6
COc1cc(N2C[C@H]3CCC[C@@H](CN4CCOCC4)[C@H]3C2)ncn1	17.4
O=C(Nc1cccn(Cc2ccccc2)c1=O)c1ccncc1F	68.6
Cc1ccc(S(=O)(=O)Nc2ccc(=O)n(C)c2)c(Br)c1	32.7
COc1ncccc1CN1C[C@@H]2C[C@@H](C(=O)NCC3CC3)N(C)[C@@H]2C1	24.8
CCN1C(=O)CC[C@@H]2N(C(=O)CCn3nccc3C)CCCC[C@@]21C	15.7
CNc1nc2c(s1)C(c1ccccc1Cl)CC(=O)N2 (stereo not drawn)	57.5
CCOCC(=O)N1C[C@@H]2CC[C@H](Oc3ccccc3)[C@@H]2C1	26.3
CCOc1c(CNCCCn2ccnc2)cc(Cl)cc1OC	10
Cn1cnc2c1CCN(Cc1nc(COc3ccc(F)cc3)no1)C2	-98.5
COCCOc1ccccc1C(=O)N1CCCCC1c1nccs1 (stereo not drawn)	50
CC(C)CN1C[C@H]2CCN(C(=O)C3CCCO3)CC[C@H]2S1(=O)=O (stereo partly drawn)	13.8
O=C(c1cscn1)N1C[C@H]2CCCC(OCc3cccnc3)[C@H]2C1 (stereo partly drawn)	17
CC(C)N1C[C@@H]2OCC(=O)N(Cc3ccccc3)[C@@H]2C1	8.11
CC(c1ccccc1)N1Cc2nc(N(C)C)ncc2C1=O (stereo not drawn)	3.54
Cc1ccc(-n2c(COCC(=O)O)nc3c(C)cccc32)nc1	25

Structure (SMILES)	Percent Effect [%]
CNc1[nH]nc(N)c1C(=O)Nc1ccc(OC)cc1	27.5
c1ccc2sc(N3CCN(c4ncnc5c4CCC5)CC3)nc2c1	14.3
O=C([C@@H]1COC[C@H]2CN(c3ccncn3)C[C@H]21)N1CCCC1	19.3
COc1ccccc1C1(CNCc2ccc([S+](C)[O-])cc2)CC1 (stereo not drawn)	12.1
O=C(c1cncc(N2CCC3(CCCNC3)C2)n1)N1CCCC1 (stereo not drawn)	56.7
Cc1nc(CN2C[C@@H]3CN(C(=O)NC(C)C)C[C@@H]3C2=O)cs1	2.94
CC(=O)N1C[C@@H]2CC[C@H](C1)N(C(=O)CCc1n[nH]c3c1CCCC3)C2	17.7
Cn1cccc(NC(=O)N2CCC(Cc3ccccc3)C2)c1=O (stereo not drawn)	106
CC(C(=O)Nc1nccs1)N1CCc2nn(C)c(=O)cc2C1 (stereo not drawn)	23.2
c1ccc(Cn2ccnc2CNCC2CCCN2c2cccnn2)cc1 (stereo not drawn)	5.36
CN(C)C(=O)COCC1CN(Cc2ccco2)Cc2ncn(C)c21 (stereo not drawn)	20.8
O=C(c1ccco1)N1CC[C@@H]2O[C@@H](COCCN3CCCC3)CC[C@@H]21	4.59
COc1cc(N2C[C@H](C(=O)N3CCCC3)[C@@H]3CCO[C@@H]3C2)ncn1	8.06
COc1ccc(C2CC(=O)Nc3nc(N4CCOCC4)sc32)c(OC)c1 (stereo not drawn)	115
CCC(=O)N(C)Cc1cccc(OC(C)C)c1	4.46
O=C1N(c2ccccc2)C[C@H]2CN(C3CCC3)CCN12	22.2
Cc1cccc2c1nc(COCC(=O)O)n2-c1cnc(N)cn1	68.3
NC(=O)CS(=O)(=O)Cc1csc(-c2ccccc2)n1	53
COCCN1CCCC(C)(c2cc(O)[nH]n2)C1 (stereo not drawn)	47.1
CC(C)NC(=O)N1CC[C@@H]2CN(Cc3ccccc3)S(=O)(=O)[C@@H]2CC1	1.5

Structure (SMILES)	Percent Effect [%]
Cn1cc(C(=O)Nc2cccc(F)c2)ccc1=O	26.5
Fc1cnc(N2CCC3(CC2)CC(OCc2cccnc2)CO3)nc1 (stereo not drawn)	8.77
Cc1ccc(C(=O)N2[C@@H]3CC[C@H]2CN(C)C(=O)C3)c(=O)[nH]1	15.9
Cc1nc(CN2CCO[C@@H]3CN(C(=O)CC4CC4)CC[C@@H]3C2)cs1	12.7
CCCn1nc2c(cc1=O)CN(Cc1ncc(C(C)(C)C)o1)CC2	45.5
Cn1cccc1C(=O)N[C@@H]1CN(Cc2ccsc2)[C@@H]2COC[C@@H]21	20
COc1ccc(CN2CCn3cccc3C2C)cc1F (stereo not drawn)	29.5
O=S(=O)(c1cccs1)N1CC[C@H]2[C@H]1CCN2CC1CC1	3.88
c1coc(CN2CCO[C@H]3[C@@H](OCC4CC4)CC[C@@H]32)c1	9.62
NC(=O)NC(=O)CCN1CCN(CC2CC2)c2ccccc21	81.2
Cc1csc(N2CCN(C(=O)CCC(=O)c3ccc(C)s3)CC2)n1	50
O=C(N[C@@H]1CN(c2ncccn2)C[C@@H]2CCCO[C@@H]21)c1cccnc1	2.86
COc1ccc(CN2C[C@@H]3CC[C@H](C2)N(S(C)(=O)=O)C3)cc1	10
CC(CCc1ccccc1F)C(=O)NS(C)(=O)=O (stereo not drawn)	16.9
Cc1cnc(C(=O)N2CCC(COCc3ccccc3)C2)cn1 (stereo not drawn)	2.67
O=C(c1cscn1)N1C[C@H](OCc2cccnc2)[C@H]2COC[C@H]21	9.72
O=C(c1cccnc1-c1ccoc1)N1C[C@H]2CC[C@@H]1C2	1.43
CCOc1ccc2nc(CN3CCC(CNC(C)=O)C3)ccc2c1 (stereo not drawn)	37.3
